PubChem BioAssay (NCATS)
Where “and” joins values, the source holds several entries; their conditions need not be identical. Equal values may be shown once. Records with an inconclusive call do not appear. Calls of active or inactive are those of the source. Unless noted, calls come from the whole dose curve; as a rule, active = well fitted curve in either direction with a large enough effect (not every such curve was filed as active); inconclusive = small, poorly fitted or top-dose-only effect, or another doubt; inactive = flat fitted curve, though single readings scatter.

Assays:
[1] = AP1 Signaling Pathway (AID 357);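 note: ME-180 reporter cells stimulated with EGF at its EC50 level; % is set by controls: 0 for no effect and ±100 for the full control effect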
Method in brief: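 First, ME-180 AP-1-bla cells were cultured overnight at 37 °C in low-serum Opti-MEM. Next, titrated compounds with EC50 EGF were incubated 5 hours. Finally, CCF4 was added for 2.5 hours and the 460/530 nm ratio recorded.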

[2] = NFAT Signaling Pathway (AID 444); details: Jurkat NFAT-bla M1, carbachol, beta-lactamase ratio, 5 h;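 note: carbachol stimulus at about its EC50 of 1 µM final; % is set by controls: 0 for no effect and ±100 for the full control effect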
Method in brief: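 Read-out: CCF4 FRET ratio (460 nm/530 nm) after 1 h RT dye loading, used for %activity and AC50 from titration series. Cells: Jurkat NFAT-β-lactamase/M1 line, treated with compound plus 1 uM carbachol for 5 h, 37 °C.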

[3] = target: Glucocorticoid receptor (Homo sapiens) (UniProt P04150); experiment: GR-EFC Redistribution (AID 451; calls by dose curve; note: potency is the fitted concentration of half-maximal effect); details: CHO-K1 GR-EFC translocation, beta-gal luminescence, 2 h
Method in brief: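 Translocation of GR-ED fusion to nuclear EA restores b-gal, read by luminescence after 1 h room-temperature detection. Engineered CHO-K1 biosensor cells, 1,000/well, exposed 2 h at 37 C to titrations up to 46 uM final.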

[4] = target: Mitogen-activated protein kinase 10 (Mus musculus) (UniProt Q61831); experiment: JNK3 AlphaScreen Assay (AID 530);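 note: kinase came from lysate of stimulated human HepG2 cells; signal reports phosphorylation of biotinylated GST-cJun 1-79 at Ser73 with 10 µM ATP; % is set by controls: 0 for no effect and ±100 for the full control effect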
Method in brief: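 Kinase buffer: 20 mM Tris-HCl pH 7.6, 10 mM MgCl2, 1 mM DTT, 0.1 mM Na3VO4, 0.01% Tween-20; ATP 10 uM. Substrate biotin-GST-cJun(1-79), enzyme from activated HepG2 lysates. Detection by Ser73 phospho-antibody AlphaScreen.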

[5] = qHTS Assay for Lipid Storage Modulators (AID 1519; calls by dose curve); details: Drosophila S3 cells, BODIPY lipid droplet/cell ratio, laser cytometry, cells loaded with oleic acid
Method in brief: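 Cells seeded at 5,000 per well were treated with compounds over a concentration series and loaded with oleic acid (400 uM, as added). Lipid droplet fluorescence (488 nm excitation, 500-530 nm channel) was read by laser-scanning cytometry and normalized to 20 uM Triacsin C.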

[6] = target: Cytochrome P450 1A2 (Homo sapiens) (UniProt P05177); experiment: p450-cyp1a2 (AID 410; calls by dose curve; note: potency is the fitted concentration of half-maximal effect;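 for activity change, negative = inhibition: -100% = full effect of reference inhibitor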)
Method in brief: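 20nM CYP1A2, 100uM Luciferin-ME (=Km), 100mM KPO4; cpd 10 min RT; +NADPH regen, 60 min RT; stop/detect 20 min; luminescence. Normalized to furafylline 57 uM = full inhibition.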

[7] = Stat Signaling Pathway (AID 446);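 note: ME-180 cervical cancer cells given 40 pM IL-6 alongside compound; SIE-controlled beta-lactamase reporter measured as 460/530 nm FRET emission ratio; % is set by controls: 0 for no effect and ±100 for the full control effect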
Method in brief: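 Normalization used AC90 stimulation (300 pM IL-6) and AC90 inhibition (125 nM pan-JAK inhibitor at 40 pM IL-6). The underlying signal is SIE-driven beta-lactamase in ME-180 cells after 5 h IL-6 exposure with compound.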

[8] = target: Glucocorticoid receptor (Homo sapiens) (UniProt P04150); experiment: GR-GFP Redistribution (AID 450;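 active = compounds whose dose series gives a full or clear partial fitted curve of increased nuclear translocation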; note: potency is the fitted concentration of half-maximal effect); details: U2OS GR-GFP nuclear translocation, laser cytometry, 2 h
[9] = target: 3',5'-cyclic-AMP phosphodiesterase 4B (Homo sapiens) (UniProt Q07343); experiment: qHTS Assay for Inhibitors of PDE-IV (AID 607; active = well fitted activation curve with a large enough effect in the main read-out, with a control signal flat, not every such curve was filed as active; note: % of control where 0% means no effect)
Method in brief: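 HEK293 ACTOne cells with CNG channel (1000/well), endogenous PDE4; membrane potential dye, compounds up to 22.9 uM final. Fluorescence Ex 535/Em 590; RO 20-1724 (100 uM final) as reference.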

[10] = target: ATP-dependent 6-phosphofructokinase (Trypanosoma brucei brucei) (UniProt O15648); experiment: qHTS Assay to Find Inhibitors of T. brucei phosphofructokinase: hit validation (AID 492961; active = well fitted curve in the direction sought with a large enough effect; an effect the other way counts as inactive or inconclusive)
Method in brief: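 ADP-Glo luminescence read-out of ADP formed by 1.25 nM PFK from 0.1 mM ATP and 0.5 mM F6P (TEA pH 8.0, 45 min, RT). Compounds titrated; activity normalized to no-enzyme and full-enzyme controls.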

[11] = target: Luciferin 4-monooxygenase (Photinus pyralis) (UniProt P08659); experiment: Biochemical firefly luciferase enzyme assay for NPC (AID 624030; active = well fitted curve in the direction sought with a large enough effect; an effect the other way counts as inactive or inconclusive;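 note: purified P. pyralis luciferase at 10 nM with luciferin and ATP substrate; 0% = DMSO and -100% = full luciferase inhibition by PTC124 control; nearly all actives have a fitted effect of over 70% in size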)
Method in brief: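 Direct inhibition of firefly luciferase enzyme (10 nM final, 50 mM Tris Acetate) assessed by luminescence within 5 minutes. Percent activity scaled between DMSO and PTC124 positive control, with concentration-effect curves classified by fit quality and response.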

[12] = qHTS profiling for inhibitors of Plasmodium falciparum proliferation (AID 504749; active = well fitted curve in the direction sought with a large enough effect; an effect the other way counts as inactive or inconclusive;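 note: 0% = DMSO vehicle and full inhibition = artemisinin control; nearly all actives have a fitted effect of over 60% in size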); details: P. falciparum in erythrocytes, SYBR Green DNA, 72 h
Method in brief: (§1)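 In a 72 h erythrocytic culture (37 C, humidified, 5% CO2) at 2.5% hematocrit and 0.3% starting parasitemia, compounds were tested; SYBR Green I in detergent lysis buffer stained parasite DNA overnight.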

C2A = experiment: as above; details: P. falciparum in erythrocytes, SYBR Green DNA, 72 h; series mostly up to 28.7 µM
Method in brief: as §1

CP192 = experiment: as above; details: P. falciparum in erythrocytes, SYBR Green DNA, 72 h; series mostly up to 28.7 µM
Method in brief: as §1

CP211 = experiment: as above; details: P. falciparum in erythrocytes, SYBR Green DNA, 72 h; series mostly up to 28.7 µM
Method in brief: as §1

CP266 = experiment: as above; details: P. falciparum in erythrocytes, SYBR Green DNA, 72 h; series mostly up to 12.8 µM
Method in brief: as §1

CP315 = experiment: as above; details: P. falciparum in erythrocytes, SYBR Green DNA, 72 h; series mostly up to 28.7 µM
Method in brief: as §1

CP329 = experiment: as above; details: P. falciparum in erythrocytes, SYBR Green DNA, 72 h; series mostly up to 28.7 µM
Method in brief: as §1

FAB9 = experiment: as above; details: P. falciparum in erythrocytes, SYBR Green DNA, 72 h; series mostly up to 28.7 µM
Method in brief: as §1

[13] = target: Ubiquitin carboxyl-terminal hydrolase 1 (Homo sapiens) (UniProt O94782); experiment: Inhibitors of USP1/UAF1: Pilot qHTS (AID 504865; active = well fitted curve in the direction sought with a large enough effect; an effect the other way counts as inactive or inconclusive;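 note: rhodamine fluorescence freed from ubiquitin-rhodamine substrate followed over time; top concentration of the series differs between compounds; % is set by controls: 0 for no effect and ±100 for the full control effect; nearly all actives have a fitted effect of over 35% in size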)
Method in brief: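 1nM USP1/UAF1 + cpd, 15 min RT; start w/ Ub-Rho 150nM final; kinetic FL 480/540 nm, 6 reads q60 s. Buffer 50mM HEPES pH 7.8, 0.5mM EDTA, 1mM TCEP, 0.01% Tween-20, 0.1 mg/ml BSA.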

[14] = measured here: cell count channel max response
[15] = measured here: lipid channel max response
[16] = at 12.8 µM (top of the series), parasite line A
[17] = at 12.8 µM (top of the series), parasite line B

Chain of Luciferin 4-monooxygenase (Photinus pyralis) (P08659 whole entry, looked up): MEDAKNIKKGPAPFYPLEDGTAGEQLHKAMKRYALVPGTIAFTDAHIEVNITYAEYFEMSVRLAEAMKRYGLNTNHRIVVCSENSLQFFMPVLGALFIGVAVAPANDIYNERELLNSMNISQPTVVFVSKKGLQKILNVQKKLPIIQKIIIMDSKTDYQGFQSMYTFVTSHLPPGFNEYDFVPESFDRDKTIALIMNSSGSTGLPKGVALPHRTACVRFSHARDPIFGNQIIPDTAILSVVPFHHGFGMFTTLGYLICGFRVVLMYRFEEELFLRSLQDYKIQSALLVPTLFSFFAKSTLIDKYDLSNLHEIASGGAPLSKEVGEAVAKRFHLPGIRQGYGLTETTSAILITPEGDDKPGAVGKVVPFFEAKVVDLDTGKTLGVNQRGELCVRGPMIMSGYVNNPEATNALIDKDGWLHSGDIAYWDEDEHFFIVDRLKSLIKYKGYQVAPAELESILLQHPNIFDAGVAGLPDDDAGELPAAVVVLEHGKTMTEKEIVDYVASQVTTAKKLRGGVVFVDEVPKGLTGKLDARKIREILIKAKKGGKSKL
Chain of 3',5'-cyclic-AMP phosphodiesterase 4B (Homo sapiens) (Q07343 whole entry, looked up): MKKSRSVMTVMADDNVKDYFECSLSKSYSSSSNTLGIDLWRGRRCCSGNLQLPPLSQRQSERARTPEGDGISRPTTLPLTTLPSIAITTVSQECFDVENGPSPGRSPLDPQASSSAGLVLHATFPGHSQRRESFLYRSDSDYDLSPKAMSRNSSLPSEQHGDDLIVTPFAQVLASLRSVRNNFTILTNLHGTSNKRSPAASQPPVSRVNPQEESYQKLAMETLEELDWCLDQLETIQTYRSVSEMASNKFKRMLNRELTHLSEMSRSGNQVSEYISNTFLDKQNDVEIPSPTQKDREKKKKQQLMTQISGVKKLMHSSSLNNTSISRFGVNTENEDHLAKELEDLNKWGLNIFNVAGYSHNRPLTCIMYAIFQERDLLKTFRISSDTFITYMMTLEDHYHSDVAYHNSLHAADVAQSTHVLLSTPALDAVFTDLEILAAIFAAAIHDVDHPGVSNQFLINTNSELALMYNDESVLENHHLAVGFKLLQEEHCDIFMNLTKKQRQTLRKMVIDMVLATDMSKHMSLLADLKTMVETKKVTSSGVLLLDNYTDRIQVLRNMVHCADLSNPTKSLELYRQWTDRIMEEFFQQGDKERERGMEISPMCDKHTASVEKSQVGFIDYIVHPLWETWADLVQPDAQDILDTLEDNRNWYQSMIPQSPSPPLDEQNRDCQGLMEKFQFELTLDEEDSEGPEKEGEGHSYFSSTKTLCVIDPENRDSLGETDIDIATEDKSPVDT
Chain of Ubiquitin carboxyl-terminal hydrolase 1 (Homo sapiens) (O94782 whole entry, looked up): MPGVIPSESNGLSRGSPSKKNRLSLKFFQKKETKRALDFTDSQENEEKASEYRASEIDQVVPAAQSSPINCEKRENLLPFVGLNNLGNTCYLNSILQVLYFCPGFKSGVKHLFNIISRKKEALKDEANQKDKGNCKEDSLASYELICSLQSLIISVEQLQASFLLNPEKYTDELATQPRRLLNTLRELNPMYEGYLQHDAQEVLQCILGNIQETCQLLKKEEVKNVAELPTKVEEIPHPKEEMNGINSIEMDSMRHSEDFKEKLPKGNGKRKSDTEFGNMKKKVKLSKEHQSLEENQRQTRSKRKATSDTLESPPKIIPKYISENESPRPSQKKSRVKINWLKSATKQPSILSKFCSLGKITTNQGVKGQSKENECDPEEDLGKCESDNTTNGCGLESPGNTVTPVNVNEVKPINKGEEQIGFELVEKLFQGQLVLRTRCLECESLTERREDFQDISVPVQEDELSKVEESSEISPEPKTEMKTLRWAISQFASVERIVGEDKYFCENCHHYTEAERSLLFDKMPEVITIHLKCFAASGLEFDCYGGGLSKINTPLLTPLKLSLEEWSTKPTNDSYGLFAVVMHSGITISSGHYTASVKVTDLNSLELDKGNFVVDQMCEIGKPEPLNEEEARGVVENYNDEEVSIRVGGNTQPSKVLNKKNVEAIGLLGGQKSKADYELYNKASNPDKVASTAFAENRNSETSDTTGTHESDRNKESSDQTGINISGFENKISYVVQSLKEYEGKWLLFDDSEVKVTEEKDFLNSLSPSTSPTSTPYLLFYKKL
Chain of ATP-dependent 6-phosphofructokinase (Trypanosoma brucei brucei) (O15648 whole entry, looked up): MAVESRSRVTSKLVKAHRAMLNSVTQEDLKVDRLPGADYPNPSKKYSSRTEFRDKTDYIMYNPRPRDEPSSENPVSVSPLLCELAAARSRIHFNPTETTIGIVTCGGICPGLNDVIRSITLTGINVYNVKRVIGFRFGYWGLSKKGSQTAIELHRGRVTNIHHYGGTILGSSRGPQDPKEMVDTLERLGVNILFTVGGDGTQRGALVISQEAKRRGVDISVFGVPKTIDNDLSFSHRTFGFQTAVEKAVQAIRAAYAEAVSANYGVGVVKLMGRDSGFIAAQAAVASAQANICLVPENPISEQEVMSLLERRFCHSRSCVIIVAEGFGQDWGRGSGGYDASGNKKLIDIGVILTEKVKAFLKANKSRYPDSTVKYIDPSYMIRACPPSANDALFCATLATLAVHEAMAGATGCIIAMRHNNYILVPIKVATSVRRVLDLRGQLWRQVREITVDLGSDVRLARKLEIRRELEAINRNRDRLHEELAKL
Chain of Cytochrome P450 1A2 (Homo sapiens) (P05177 whole entry, looked up): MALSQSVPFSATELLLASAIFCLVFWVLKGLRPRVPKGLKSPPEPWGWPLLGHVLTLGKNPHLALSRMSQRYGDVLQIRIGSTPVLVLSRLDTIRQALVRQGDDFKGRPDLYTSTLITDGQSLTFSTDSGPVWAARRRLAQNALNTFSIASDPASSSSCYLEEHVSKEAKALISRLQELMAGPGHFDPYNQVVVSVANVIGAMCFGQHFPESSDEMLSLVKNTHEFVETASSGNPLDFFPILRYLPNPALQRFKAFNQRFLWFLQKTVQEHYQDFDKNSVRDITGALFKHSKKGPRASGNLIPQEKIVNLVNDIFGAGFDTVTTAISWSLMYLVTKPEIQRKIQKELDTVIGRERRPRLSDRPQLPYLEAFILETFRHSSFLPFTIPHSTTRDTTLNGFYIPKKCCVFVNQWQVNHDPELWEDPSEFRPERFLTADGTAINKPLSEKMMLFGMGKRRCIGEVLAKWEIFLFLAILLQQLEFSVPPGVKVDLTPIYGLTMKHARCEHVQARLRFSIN
Chain of Glucocorticoid receptor (Homo sapiens) (P04150 whole entry, looked up, the tested form may be a part): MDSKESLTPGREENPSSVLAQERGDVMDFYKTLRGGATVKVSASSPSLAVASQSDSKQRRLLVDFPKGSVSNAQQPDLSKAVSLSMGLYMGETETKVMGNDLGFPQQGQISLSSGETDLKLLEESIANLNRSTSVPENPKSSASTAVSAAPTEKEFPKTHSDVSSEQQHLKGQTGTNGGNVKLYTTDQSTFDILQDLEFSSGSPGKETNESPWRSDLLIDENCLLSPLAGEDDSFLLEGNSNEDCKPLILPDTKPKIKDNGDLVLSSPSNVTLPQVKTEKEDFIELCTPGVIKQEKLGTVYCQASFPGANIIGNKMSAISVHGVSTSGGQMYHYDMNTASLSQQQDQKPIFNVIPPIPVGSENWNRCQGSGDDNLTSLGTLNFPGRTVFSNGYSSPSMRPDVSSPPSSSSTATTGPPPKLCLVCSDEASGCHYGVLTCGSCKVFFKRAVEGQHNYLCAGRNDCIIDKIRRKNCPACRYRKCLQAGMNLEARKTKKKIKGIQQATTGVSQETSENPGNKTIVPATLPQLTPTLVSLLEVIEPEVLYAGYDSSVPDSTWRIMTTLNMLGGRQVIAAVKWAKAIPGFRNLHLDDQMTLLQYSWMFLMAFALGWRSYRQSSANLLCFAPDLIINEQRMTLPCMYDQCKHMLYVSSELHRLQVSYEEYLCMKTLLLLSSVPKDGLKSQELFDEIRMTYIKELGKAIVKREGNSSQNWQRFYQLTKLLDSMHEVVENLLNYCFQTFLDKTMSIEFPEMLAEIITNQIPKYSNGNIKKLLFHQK

O=C(c1ccncc1)N1CCC[C@@]2(CCN(Cc3nccs3)C2)C1
15.4%: max response [5, 15]
8.75%: max response [5, 14]
inactive: outcome [1] | activity change, negative = inhibition ([2]; at 7.69 µM (top of the series)) 5.07% | Potency [3] > 46 µM | outcome [4] | activity change, negative = inhibition ([5]; at 57.5 µM (top of the series)) 3.49%

CCNC[C@H](O)c1cccc(O)c1
-11.3%: max response [5, 14]
inactive: outcome [1] | Potency [6] | activity change, negative = inhibition ([2]; at 17.2 µM (top of the series)) -13.2% | outcome [7] | Potency [8] > 20.6 µM | Potency [3] > 20.6 µM | outcome [4] | Potency [9] | activity change, negative = inhibition ([5]; at 25.7 µM (top of the series)) -1.26% | Potency [10] | Potency [11] | activity, negative = inhibition [12, 16] -4.47% | activity, negative = inhibition [12, 17] 2.63% | Potency (C2A) | Potency (CP192) | Potency (CP211) | Potency (CP266) | Potency (CP315) | Potency (CP329) | Potency (FAB9)
-12.3%: max response [5, 15]

O=C(Nc1cccc(F)c1)N1CC[C@@]2(CCCN(C(=O)Oc3ccccc3)C2)C1
6.61%: max response [5, 14]
active: Potency [6] 15.8 µM
19.8%: max response [5, 15]
inactive: outcome [1] | activity change, negative = inhibition ([2]; at 7.69 µM (top of the series)) -6.58% | outcome [7] | Potency [3] > 46 µM | outcome [4] | activity change, negative = inhibition ([5]; at 57.5 µM (top of the series)) 7.1%

C=CCc1ccc(OC)cc1
inactive: outcome [4] | activity change, negative = inhibition ([5]; at 57.5 µM (top of the series)) 1.63% | Potency [13]
21.3%: max response [5, 14]
23.9%: max response [5, 15]

CC[N@+]1(C)CCC[C@@H](OC(=O)C(O)(c2ccccc2)c2ccccc2)C1
-5.77%: max response [5, 15]
-4.84%: max response [5, 14]
active: activity change, negative = inhibition ([2]; at 17.2 µM (top of the series)) -31.8%
inactive: outcome [1] | Potency [6] | outcome [7] | Potency [8] > 20.6 µM | Potency [3] > 20.6 µM | outcome [4] | Potency [9] | activity change, negative = inhibition ([5]; at 25.7 µM (top of the series)) -4.06% | Potency [13]

CN1CCc2cc3c(cc2[C@@H]1O)OCO3
4.41%: max response [5, 14]
3.98%: max response [5, 15]
inactive: outcome [1] | Potency [6] | activity change, negative = inhibition ([2]; at 17.2 µM (top of the series)) -5.65% | outcome [7] | Potency [8] > 20.6 µM | Potency [3] > 20.6 µM | outcome [4] | Potency [9] | activity change, negative = inhibition ([5]; at 25.7 µM (top of the series)) 0.396% | Potency [13]

COc1ccc(C[C@H]2c3cc(OC)c(OC)cc3CCN2C)cc1OC
12.8%: max response [5, 15]
inactive: outcome [1] | Potency [6] | activity change, negative = inhibition ([2]; at 17.2 µM (top of the series)) -1.22% | outcome [7] | Potency [8] > 20.6 µM and > 46 µM | Potency [3] > 20.6 µM and > 46 µM | outcome [4] | Potency [9] | activity change, negative = inhibition ([5]; at 25.7 µM (top of the series)) 1.88%
10%: max response [5, 14]

CC[C@@]1(c2ccc(N)cc2)CCC(=O)NC1=O
-2.21%: max response [5, 15]
inactive: outcome [1] | Potency [6] | activity change, negative = inhibition ([2]; at 17.2 µM (top of the series)) -14.6% | activity change, negative = inhibition ([2]; at 38 µM (top of the series)) 6.21% | Potency [8] > 46 µM and > 20.6 µM | Potency [3] > 46 µM and > 20.6 µM | outcome [4] | Potency [9] | activity change, negative = inhibition ([5]; at 25.7 µM (top of the series)) 0.179% | Potency [10] | Potency [13] | Potency [11] | activity, negative = inhibition ([12]; at 28.7 µM (top of the series), parasite line A) 3.34% | activity, negative = inhibition ([12]; at 28.7 µM (top of the series), parasite line B) 3.27% | Potency (C2A) | Potency (CP192) | Potency (CP211) | Potency (CP266) | Potency (CP315) | Potency (CP329) | Potency (FAB9)
-3.22%: max response [5, 14]

CN1C(=O)CCS(=O)(=O)[C@@H]1c1ccc(Cl)cc1
-4.68%: max response [5, 15]
inactive: outcome [1] | Potency [6] | activity change, negative = inhibition ([2]; at 17.2 µM (top of the series)) 1.85% | outcome [7] | Potency [8] > 20.6 µM | Potency [3] > 20.6 µM | outcome [4] | activity change, negative = inhibition ([5]; at 25.7 µM (top of the series)) -0.668%
-4.45%: max response [5, 14]

C[C@@]12CCC(=O)C=C1C=C[C@H]1[C@H]3CC[C@](O)(CCC(=O)O)[C@]3(C)CC[C@@H]12
-8.17%: max response [5, 15]
-7.2%: max response [5, 14]
inactive: outcome [1] | Potency [6] | activity change, negative = inhibition ([2]; at 17.2 µM (top of the series)) -1.71% | outcome [7] | Potency [8] > 20.6 µM | Potency [3] > 20.6 µM | outcome [4] | Potency [9] | activity change, negative = inhibition ([5]; at 25.7 µM (top of the series)) -0.688% | Potency [10] | Potency [13] | Potency [11] | activity, negative = inhibition [12, 16] 9.22% | activity, negative = inhibition [12, 17] 6.42% | Potency (C2A) | Potency (CP192) | Potency (CP211) | Potency (CP266) | Potency (CP315) | Potency (CP329) | Potency (FAB9)

CCN1C[C@@]2(COC)CC[C@H](OC)[C@]34[C@@H]1[C@]1(OCO[C@@]15C[C@@H](OC)C1C[C@H]3[C@H]5[C@@H]1OC)[C@H](O)[C@@H]24
-14.7%: max response [5, 14]
-15%: max response [5, 15]
inactive: outcome [1] | Potency [6] | activity change, negative = inhibition ([2]; at 17.2 µM (top of the series)) -1.05% | outcome [7] | Potency [8] > 20.6 µM | Potency [3] > 20.6 µM | outcome [4] | Potency [9] | activity change, negative = inhibition ([5]; at 25.7 µM (top of the series)) -0.879% | Potency [13]

COC1=CC(=O)O[C@@H](/C=C\c2ccccc2)C1
inactive: outcome [1] | activity change, negative = inhibition ([2]; at 17.2 µM (top of the series)) -0.425% | outcome [7] | Potency [8] > 20.6 µM | Potency [3] > 20.6 µM | outcome [4] | Potency [9] | activity change, negative = inhibition ([5]; at 25.7 µM (top of the series)) 1.1% | Potency [13]
-0.269%: max response [5, 15]
active: Potency [6] 3.16 µM
-5.23%: max response [5, 14]

CCN1C[C@]2(COC)CC[C@H](O)[C@@]34[C@@H]5C[C@H]6[C@@H](OC)[C@H]5[C@](O)(C[C@@H]6OC)[C@@](O)([C@@H](OC)[C@H]23)[C@@H]14
inactive: outcome [1] | Potency [6] | activity change, negative = inhibition ([2]; at 17.2 µM (top of the series)) 2.57% | outcome [7] | Potency [8] > 20.6 µM | Potency [3] > 20.6 µM | outcome [4] | Potency [9] | activity change, negative = inhibition ([5]; at 25.7 µM (top of the series)) 0.923% | Potency [13]
-10.9%: max response [5, 14]
-9.81%: max response [5, 15]
